Results as given in paper PMC5540273 (PLoS ONE, 2017).

test system: T1, VEGFR2; conditions: concentration: 1 μM, replicates: in singlicate; n = 1
T1 construct: gene KDR
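Also: KINOMEscan kinase panel screen.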

Structure (SMILES)	%Inh [%]
COC(=O)Nc1nc2cc(Oc3ccc(NC(=O)Nc4cc(F)ccc4F)cc3)ccc2[nH]1.Cl [GW701424]	68
O=c1cc(N2CCOCC2)nc2n(Cc3cccc(Cl)c3Cl)c(C3CC3)nn12 [GSK2358994]	0
Nc1nccc(-c2c(-c3ccc(F)cc3)ncn2C2CCN(CC(F)(F)F)CC2)n1 [SB-236560]	0
O=C(Nc1cccc(-c2nn3ncccc3c2-c2ccnc(Nc3cccc(C(F)(F)F)c3)n2)c1)c1c(F)cccc1F [GSK299495]	29
CSc1ccc(-c2cc3ncnc(SCC(=O)O)c3s2)cc1	0
Cn1ccc2ncnc(Oc3ccc(NC(=O)Nc4ccncc4)c(Cl)c3)c21	1
O=c1cc(N2CCOCC2)nc2n(Cc3cccc4ccccc34)ccn12 [GSK2333389]	0
CCc1nc(-c2cccc(C)c2)c(-c2ccnc(NCc3ccccc3)c2)s1	0
CC(C)(C)n1cnc2c(N)ncnc21 [SKF-97359]	0
COc1ccc(CNC(=O)NC2CCN(c3ccnc(Nc4ccc(OC)cc4)n3)C2)cc1 (centres unmarked) [GSK1379727]	0
Fc1ccc(-c2ncn(CCCN3CCOCC3)c2-c2ccccn2)cc1 [SB-211742]	0
O=c1cc(N2CCOCC2)nc2n(Cc3cccc(F)c3)ccn12 [GSK2297430]	0
COc1cc(Nc2nccc(N3CCC(NC(=O)c4cccc(NC(C)=O)c4)C3)n2)cc(OC)c1OC (centres unmarked) [GSK1379754]	10
Cc1cccc(Cn2ccn3c(=O)cc(N4CCOCC4)nc23)c1 [GSK2297542]	0
